Hits are enriched below; roughly 19% of the tested compounds scored in any of these assays.
TDP1 cell noCPT: qHTS for Inhibitors of human tyrosyl-DNA phosphodiesterase 1 (TDP1): qHTS in cells in absence of CPT | DT40 Tdp1-/- hTDP1 cells, no CPT, ATP luminescence, 48 h | Potency, µM (titrated, usually from 46.2 µM), for the others: top-dose activity change, negative = growth inhibition, actives largely listed as inhibitors | hit rate 15% among 420,000; also: potency is read from the fitted curve at half-maximal effect; nearly all actives have a fitted effect of over 55% in size
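DT40 Tdp1-/-;hTDP1 cells, no CPT (DMSO vehicle only), 400 cells/well; compounds pin-transferred; ≥48 hr, 37 °C; CellTiter-Glo 30 min RT dark, luminescence read.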
TDP1 cell CPT: qHTS for Inhibitors of human tyrosyl-DNA phosphodiesterase 1 (TDP1): qHTS in cells in presence of CPT. chicken DT40 Tdp1-/-;hTDP1 cells + 20 nM CPT, ATP luminescence, 48 h. Potency, µM (doses to about 46.2 µM), for the others: top-dose activity change, negative = growth inhibition, usual class: inhibitors. hit rate 12% among 420,000; also: potency is read from the fitted curve at half-maximal effect; nearly all actives have a fitted effect of over 55% in size
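Cell growth measured by CellTiter-Glo luminescence after a minimum 48 h, 37 C compound exposure with 20 nM CPT in Tdp1-knockout DT40 cells stably expressing hTDP1, seeded 400/well; qHTS titration format.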
TDP1 block: qHTS Assay for Inhibitors of Tyrosyl-DNA Phosphodiesterase (TDP1). Tyrosyl-DNA phosphodiesterase 1 (Homo sapiens), Q9NUW8. recombinant TDP1, AlphaScreen DNA substrate cleavage. Potency, µM (doses to about 130 µM), inactives show top-dose activity change, negative = inhibition, most hits filed as inhibitors. hit rate 0.28% among 350,000; also: potency is read from the fitted curve at half-maximal effect; nearly all actives have a fitted effect of over 40% in size
Target sequence (Q9NUW8 whole entry, looked up): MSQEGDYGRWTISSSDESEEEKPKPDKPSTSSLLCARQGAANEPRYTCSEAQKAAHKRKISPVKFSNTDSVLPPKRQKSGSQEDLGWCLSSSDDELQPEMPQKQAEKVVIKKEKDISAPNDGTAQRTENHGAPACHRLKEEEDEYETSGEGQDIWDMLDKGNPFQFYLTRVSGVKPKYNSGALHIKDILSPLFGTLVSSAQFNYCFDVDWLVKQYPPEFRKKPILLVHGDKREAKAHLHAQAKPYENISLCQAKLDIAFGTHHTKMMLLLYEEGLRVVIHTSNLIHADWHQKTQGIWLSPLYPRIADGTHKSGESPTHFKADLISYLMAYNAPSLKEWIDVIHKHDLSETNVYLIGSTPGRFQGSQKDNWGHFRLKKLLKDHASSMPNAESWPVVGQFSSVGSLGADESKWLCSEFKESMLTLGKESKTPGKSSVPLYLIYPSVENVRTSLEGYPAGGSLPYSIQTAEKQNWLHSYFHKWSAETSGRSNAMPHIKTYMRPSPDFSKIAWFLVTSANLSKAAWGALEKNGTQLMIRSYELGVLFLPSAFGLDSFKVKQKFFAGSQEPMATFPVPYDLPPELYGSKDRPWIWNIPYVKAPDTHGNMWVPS
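Steps: enzyme plus compound, 15 min RT; add biotin/phosphotyrosine-FITC oligonucleotide (15 nM final), react 5 min; add donor/acceptor beads (10 ug/ml final), 10 min; read AlphaScreen. Tdp1 at 1 nM final.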
Giardia kill: Small Molecules that selectively kill Giardia lamblia: qHTS. Giardia lamblia trophozoite viability. hit rate 0.15% among 340,000. activity change, % at 7.66 µM, hits read low; in the data active = activity change below about -80%; inconclusive = between about -30% and that limit;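 also: parasites exposed to compound for two days anaerobically before the ATP read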
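Anaerobic 48 hrs incubation at 37 deg C of 100 trophozoites/well with test compounds; ATPLite 1-Step luminescence, 15-30 min RT, reports cellular ATP as viability.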
ELG1 repair inh: qHTS screen for small molecules that inhibit ELG1-dependent DNA repair in human embryonic kidney (HEK293T) cells expressing luciferase-tagged ELG1. HEK293T ELG1-luciferase reporter, luminescence, 16 h; DNA damage induced by 5-fluorouridine. Potency, µM (doses to about 46.1 µM), for inactives: top-dose activity change, negative = inhibition, hits mostly inhibitors. hit rate 2.3% among 330,000. AID 504467, 2011; also: potency is read from the fitted curve at half-maximal effect; nearly all actives have a fitted effect of over 55% in size
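DMSO vehicle served as the neutral condition. Each well held 2,000 cells given 5-fluorouridine plus compound; after 16 hr at 37 °C/5% CO2, ONE-Glo was added and luciferase measured 30 min later.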
IL-1B inflam inh: qHTS for Inhibitors of Inflammasome Signaling: IL-1-beta AlphaLISA Primary Screen. THP-1 LPS/ATP IL-1B secretion, AlphaLISA, 16 h; hits give low values. activity change, % at 57.5 µM. hit rate 4.7% among 360,000. AID 743279, 2014; in the data active = activity change below about -50%; inconclusive = mostly about -30% to -49%
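Secreted IL-1B measured by AlphaLISA bead assay after 16 h compound exposure of THP-1 cells; compounds (final up to 57.5 uM) added 1 h before LPS (250 ng/mL) and ATP (1.25 mM) stimulation; lower signal means less secretion.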
Active calls of the source: *; ? = inconclusive; . = no result given; [ ] = dose if it differs, or a comment. Unless noted, calls follow the shape of the dose curve; as a rule, active = well fitted curve in the direction sought with a large enough effect; inconclusive = small, poorly fitted or top-dose-only effect, or another doubt; inactive = no such curve, though single readings can be large; an effect the other way counts as inactive or inconclusive. % is scaled to controls: 0 for no effect and ±100 for the full control effect.

SMILES	TDP1 cell noCPT	TDP1 cell CPT	TDP1 block	Giardia kill	ELG1 repair inh	IL-1B inflam inh
O=C(NC1CCCCC1)c1ccc2ccccc2c1	?	-20%	.	.	.	-17
O=C(C1CCCN(S(=O)(=O)c2ccc(Br)s2)C1)N1CCN(c2ccc(F)cc2)CC1 (stereo unspecified)	12µM*	18µM*	2%	.	.	.
CCn1cc(C(=O)N2CCN(c3ccccc3)CC2)c(=O)c2cc(S(=O)(=O)N(C)C3CCCCC3)ccc21	-26%	-9%	-5%	.	.	.
Brc1cc2c(cc1Cn1c(-c3cncs3)nc3ccccc31)OCO2	?	-27%	2%	3	-2%	-16
Cc1ccc(-c2noc(-c3ccccc3C(=O)N3CCN(C)CC3)n2)cc1	?	-1%	3%	8	?	-3
Cc1cc(C)c(C)c(OCCCCN(C)Cc2ccccc2)c1	21µM*	?	.	-8	-13%	-19
CC(=O)N1CCCc2cc(S(=O)(=O)Nc3ccc(C)c(F)c3)ccc21	16µM*	?	8%	4	.	.
CCCSc1ccc([C@@H]2[C@H]3C(=O)N(CC)C(=O)[C@H]3[C@]3(C(=O)OC)CCCN23)cc1OC	?	?	.	4	-1%	-8
CCN(CC)CC(O)CN1c2ccccc2Sc2ccccc21 (stereo unspecified)	?	?	.	-10	11%	-68*
COc1cccc(N=Cc2nc(-c3ccccc3)oc2OC(C)=O)c1	-30%	6%	6%	-4	?	-17
COc1cccc(OCc2cc(C(=O)NC(C)c3cnn(C)c3C)no2)c1 (stereo unspecified)	3%	?	2%	-12	?	-6
O=C(C[N+]1(CC(O)c2ccccc2)CCCCC1)c1ccccc1 (stereo unspecified)	-10%	?	.	.	.	.
CCOC(=O)/C=C/C(=O)Nc1ccccc1-c1ccccc1NC(=O)/C=C/C(=O)OCC	5.2µM*	4.6µM*	-3%	3	?	-83*
COc1ccc(NC(=O)c2ccc(-c3ccc([N+](=O)[O-])cc3)o2)cc1	?	?	-2%	9	10%	-11
COc1ccc(C(C)(NC(C)=O)c2nc(-c3ccc(F)c(Cl)c3)cs2)cc1 (stereo unspecified)	23µM*	18µM*	.	.	.	-27
CCOC(=O)c1cnc2c(ccc3ccccc32)c1NCCO	21µM*	?	-4%[56.1 µM]	2	?	?
COc1cc(F)ccc1-c1csc(C(NC(C)=O)c2ccccc2)n1 (stereo unspecified)	-20%	-27%	.	.	.	-3
CN(CC(=O)Nc1ccc(Cl)c(C(F)(F)F)c1)C(=O)CCNC(=O)c1ccco1	?	?	5%	-1	5%	6
CCOC(=O)N1CCN(C(=O)CS(=O)(=O)c2cn(Cc3ccccc3C)c3ccccc23)CC1	?	-3%	3%	-11	9.2µM*	16
CCN(C[C@H]1N[C@@](Cc2ccccc2)(C(=O)OC)[C@H]2C(=O)N(Cc3ccccc3)C(=O)[C@@H]12)S(=O)(=O)c1ccc(-c2ccccc2)cc1	-12%	-14%	0%	-27	1%	-5
CC(=O)NC(=S)Nc1ccc(NC(=O)COc2ccc(Cl)cc2Cl)cc1	6.5µM*	?	2%	8	0%	?
CCCn1nc(C(=O)NC2CCCC2)c2ccccc2c1=O	?	-15%	0%	17	?	17
CCOC(=O)C1(CC2CC2)CCN(C(=O)c2cc(C3CC3)nc3ccccc23)CC1	23µM*	?	.	19	?	-84*
Cc1nnc(SCc2nnc(-c3ccccc3Br)o2)s1	-9%	18%	1%	-6	?	1
O=C(CN(Cc1ccccc1)C(=O)CCC(=O)Nc1nccs1)NCc1ccc(F)cc1	-8%	-1%	12%	-24	-30%	27
SMILES	TDP1 cell noCPT	TDP1 cell CPT	TDP1 block	Giardia kill	ELG1 repair inh	IL-1B inflam inh
Cc1ccc(S(=O)(=O)N2CCC(C(=O)Nc3ccccc3N3CCCCC3)CC2)cc1	?	18µM*	2%	3	?	-17
Cc1ccc2nc(Nc3ccc(C)c(F)c3)c3nncn3c2c1	15µM*	18µM*	0%	.	.	.
CN(c1ccc(OCC(=O)Nc2nc(-c3ccccc3)cs2)cc1)S(=O)(=O)c1ccc(F)cc1	21µM*	18µM*	-4%	-10	?	19
Cc1ccc(NC(=O)c2cccn2-c2nnc(N3CCCCC3)s2)cc1Cl	?	?	3%	.	.	.
CCNC(=S)N/N=C(\C)c1ccc2ccccc2c1OC(F)F	16µM*	23µM*	2%	4	?	32
CCOC(=O)[C@]12CCC=C1N(Cc1ccc3c(c1)OCO3)C(=O)[C@H](CC(=O)NCc1cccc(C(F)(F)F)c1)C2	23µM*	21µM*	.	.	.	-8
COc1cc(-c2ccc3oc(-c4cccc(C)c4)c(C#CC4(O)CCCCC4)c3c2)cc(OC)c1OC	16µM*	16µM*	3%	-18	-28%	-63*
CC(=O)Nc1ccc2nc(-c3ccncc3)[nH]c2c1	-3%	-2%	7%	5	?	-15
Clc1ccc(CN2C3=NCCCN3c3ccccc32)cc1Cl	15µM*	-120%	0%	-8	-9%	.
CC1=C(C(=O)OCc2ccccc2)C(c2cccc([N+](=O)[O-])c2)NC(=O)N1 (stereo unspecified)	18µM*	?	.	3	-23%	-2
NCc1ccccc1CC(=O)N[C@@H]1C(=O)N2C(C(=O)O)=C(CSc3nnnn3CC(=O)O)CS[C@@H]12	.	.	10µM*	.	.	.
C=CCC[C@@H](Cc1ccc(F)cc1)C(=O)OC[C@@H](Cc1c[nH]c2ccccc12)NC(=O)[C@@H](CC=C)CC(=O)N(CCO)Cc1ccccc1	23µM*	?	6%	18	?	-19

Bioassay records: PubChem, National Center for Advancing Translational Sciences (NCATS)
